Results published in PubChem BioAssay (NCATS).
Values joined by “and” are separate entries in the source; they are usually repeats but may differ in a detail not shown here. Equal values may be shown once. Inconclusive results are not listed. More than one record can exist for a structure, and the calls need not agree. Active and inactive are the calls of the source. Unless noted, calls come from the whole dose curve; as a rule, active = well fitted curve in the direction sought with a large enough effect; inconclusive = small, poorly fitted or top-dose-only effect, or another doubt; inactive = no such curve, though single readings can be large; an effect the other way counts as inactive or inconclusive.

How the values were obtained:
[1] = qHTS profiling of the MIPE4 collection as inhibitors of Plasmodium falciparum (HB3) proliferation (AID 743347; call rule not given here;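 note: plate controls were DMSO vehicle wells for no effect and artemisinin wells for full effect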); settings: P. falciparum HB3 in erythrocytes, SYBR Green DNA, 72 h; at 28.5 µM (top of the series) unless noted
Method in brief: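 Parasite DNA was quantified by SYBR Green I fluorescence (ex 485, em 535 nm) after overnight lysis in saponin/Triton buffer at room temperature. Cultures at 0.3% parasitemia and 2.5% hematocrit were first exposed to compound for 72 h at 37 C; signals were normalised to artemisinin (0.29 uM) and vehicle wells.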

[2] = High-throughput drug toxicity screening in the BPDCN cell line Gen2.2 (AID 1224824; call rule not given here;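 note: cells exposed to compounds for 48 h before reading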); settings: Gen2.2 BPDCN cells; at 45.8 µM (top of the series) unless noted
Method in brief: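 Seed 500 exponentially growing Gen2.2 cells/well; add compounds by pin tool; incubate 48 h, 37 °C, 5% CO2; add CellTiter-Glo, 15 min RT; read luminescence. % activity vs DMSO (100%) and bortezomib (0%).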

[3] = High-throughput drug toxicity screening in the BPDCN cell line Cal-1 (AID 1224825; call rule not given here); settings: Cal-1 BPDCN cell viability, qHTS; at 45.8 µM (top of the series) unless noted
Method in brief: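 CellTiter-Glo luminescence after 48 h compound exposure; percent activity scaled with DMSO as 100% and bortezomib (9.2 uM final) as 0%. Cal-1 cells seeded at 500/well in RPMI, 10% FBS, no phenol red.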

[4] = qHTS assay for measurement of the activity of small molecule inhibitors on Zika virus induced Caspase-3 activity in human iPSC derived neural progenitor cells (hNPCs) (AID 1224857); note: nearly all actives have a fitted effect of over 65% in size; note: potency is the fitted concentration of half-maximal effect
Method in brief: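 Quantitative HTS format: human iPSC neural progenitors, 1 h compound pretreatment, ZIKV 2 FFU/cell for 6 h at 37 C. Percent inhibition derived from luminescent caspase-3/7 signal between uninfected and infected controls.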

[5] = qHTS Screen of the MIPE 4.0 Collection Against Ewings Sarcoma (RDES) (AID 1259252); note: potency is the fitted concentration of half-maximal effect; nearly all actives have a fitted effect of over 35% in size
Method in brief: (§1)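 Log-phase cells in RPMI with 5% FBS attached for 4 h, then received compounds as a titration for 48 h at 37C, 5% CO2. Viability was read by CellTiter-Glo luminescence and normalized to DMSO and no-cell wells.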

[6] = qHTS Screen of the MIPE 4.0 Collection Against Ewings Sarcoma (EW8) (AID 1259255); note: potency is the fitted concentration of half-maximal effect; nearly all actives have a fitted effect of over 35% in size
Method in brief: as §1

[7] = qHTS Screen of the MIPE 4.0 Collection Against Ewings Sarcoma (TC32) (AID 1259256); note: potency is the fitted concentration of half-maximal effect; nearly all actives have a fitted effect of over 45% in size
Method in brief: as §1

[8] = qHTS assay to identify small molecule inhibitors of chordoma cells - UCH-1 (AID 1259355); note: % is set by controls: 0 for no effect and ±100 for the full control effect; nearly all actives have a fitted effect of over 55% in size
Method in brief: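 Screening used approved and investigational drugs in 15-point titration against 800 seeded cells per well. A fixed combination of auranofin with camptothecin, doxorubicin, rubitecan and topotecan followed compound addition, and growth was scored by CellTiter-Glo after 48hr.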

Q: Which growth, % of control [1] does the source give for `CN(Cc1cnc2nc(N)nc(N)c2n1)c1ccc(C(=O)N[C@@H](CCC(=O)O)C(=O)O)cc1` here?
A: 19.5%

Q: And the cell viability, % of control (lower = more cytotoxic) [2]?
A: 70%

Q: What about the viability (% of control) [3] of the same molecule?
A: 9.1%

Q: And the Potency [4]?
A: inactive

Q: And the Potency [5]?
A: 0.0332 µM (active)

Q: What about the Potency [6] of the same molecule?
A: 0.0264 µM (active)

Q: What about the Potency [7] of the same molecule?
A: 0.0372 µM (active)

Q: For `CS(=O)(=O)Nc1ccc([N+](=O)[O-])cc1Oc1ccccc1`, which growth, % of control [1] is on record?
A: 92.7%

Q: What about the cell viability, % of control (lower = more cytotoxic) [2] of the same molecule?
A: 111%

Q: What about the viability (% of control) [3] of the same molecule?
A: 17%

Q: What about the Potency [4] of the same molecule?
A: inactive

Q: What about the Potency [6] of the same molecule?
A: 16.6 µM (active)

Q: What about the Potency [7] of the same molecule?
A: 14.8 µM (active)

Q: And the Potency [8]?
A: inactive

Q: Which results are given for `NC(CO)C(=O)NNCc1ccc(O)c(O)c1O` (stereo not given)?
A: growth, % of control [1]: 99.5%; cell viability, % of control (lower = more cytotoxic) [2]: 86.9%; viability (% of control) [3]: 79.5%; Potency [4]: inactive and 7.43 µM (active); Potency [7]: 26.4 µM (active); Potency [8]: inactive
